Paper PMC4336329 (PLoS ONE, 2015)
The whole screen tested about 310,000 compounds, of which about 14,000 (4.5%) showed an effect of 50% or more. The effect is printed as a negative number. This is one part of a sample in which strong results are shown more often than they occur.

Each compound was assayed against human ether-à-go-go-related gene (hERG) potassium channel (human, UniProt Q12809) (assay: primary screen, population patch clamp on CHO cells stably expressing hERG; higher = less effect of the substance).
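Also: peak tail current of the secondary pulse compared with the same well before compound.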

Chain of human ether-à-go-go-related gene (hERG) potassium channel (Q12809 whole entry, looked up): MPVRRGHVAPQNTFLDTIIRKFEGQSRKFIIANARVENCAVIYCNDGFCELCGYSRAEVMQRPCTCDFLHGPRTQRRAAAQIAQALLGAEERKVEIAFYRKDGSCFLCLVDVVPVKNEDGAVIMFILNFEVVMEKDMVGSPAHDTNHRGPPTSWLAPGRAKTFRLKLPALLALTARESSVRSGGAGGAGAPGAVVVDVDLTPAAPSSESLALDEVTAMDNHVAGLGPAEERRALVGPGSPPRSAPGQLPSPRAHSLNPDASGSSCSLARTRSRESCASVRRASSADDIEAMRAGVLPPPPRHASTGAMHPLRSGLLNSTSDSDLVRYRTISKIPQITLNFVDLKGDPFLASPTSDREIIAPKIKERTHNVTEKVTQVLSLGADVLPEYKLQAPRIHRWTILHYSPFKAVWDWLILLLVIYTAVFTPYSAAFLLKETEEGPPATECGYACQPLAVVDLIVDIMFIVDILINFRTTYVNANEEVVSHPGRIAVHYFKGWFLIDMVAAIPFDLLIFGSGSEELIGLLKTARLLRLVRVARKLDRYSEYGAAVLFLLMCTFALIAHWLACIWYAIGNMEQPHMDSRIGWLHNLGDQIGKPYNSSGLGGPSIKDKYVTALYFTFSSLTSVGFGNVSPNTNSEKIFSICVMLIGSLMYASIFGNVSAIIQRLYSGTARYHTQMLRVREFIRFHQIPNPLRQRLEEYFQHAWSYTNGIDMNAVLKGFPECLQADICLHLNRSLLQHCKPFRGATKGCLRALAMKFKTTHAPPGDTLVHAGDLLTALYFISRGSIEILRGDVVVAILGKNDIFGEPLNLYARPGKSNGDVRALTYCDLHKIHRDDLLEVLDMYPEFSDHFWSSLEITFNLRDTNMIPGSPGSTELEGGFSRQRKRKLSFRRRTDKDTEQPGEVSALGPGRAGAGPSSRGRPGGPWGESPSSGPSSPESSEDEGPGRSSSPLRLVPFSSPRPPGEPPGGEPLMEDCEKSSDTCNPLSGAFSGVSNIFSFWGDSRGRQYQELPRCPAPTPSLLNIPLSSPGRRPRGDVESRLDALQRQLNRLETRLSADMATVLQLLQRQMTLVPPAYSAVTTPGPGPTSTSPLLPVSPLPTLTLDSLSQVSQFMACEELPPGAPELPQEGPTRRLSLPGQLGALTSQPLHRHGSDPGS

Row | Compound | hERG current change (%, negative = inhibition) at 10uM
1 | NC(=O)c1nc(-c2ccco2)nc2c1[nH]c(=O)n2-c1ccc(Cl)c(Cl)c1 | -9.13%
2 | O=C(Nc1ccccc1)c1ccncc1 | 1.31%
3 | Cc1cc(NC(=O)COC(=O)C2CCN(C(=O)c3ccc(Cl)cc3)CC2)no1 | -19.2%
4 | CCOc1ccc(-c2nc(C#N)c(NCC(C)C)o2)cc1 | 7.61%
5 | O=C(NCCN1CCN(c2ccccc2)CC1)Nc1ccccc1Cl | -43.3%
6 | Cc1cccc(Nc2nc(N)nc(CN3CCC(C(N)=O)CC3)n2)c1C | 17.5%
7 | O=C(NN1CC(=O)N(c2cc(Cl)cc(Cl)c2)CC1=O)c1sccc1Cl | -0.682%
8 | COc1cc(Cl)c(C)cc1NC(=O)CCCn1c(=O)oc2ccccc21 | -58.7%
9 | O=C(Cn1cnc([N+](=O)[O-])n1)NC1CC1 | 7.02%
10 | CN(C)CCCN1c2ccccc2Sc2ccc(Cl)cc21.Cl | -42.2%
11 | Cc1ccc2[nH]c3c(NCCCN4CCCC4=O)ncnc3c2c1 | -13.7%
12 | COc1cccc(N(CC(=O)NCc2ccccc2)C(=O)CCC(=O)Nc2nccs2)c1 | 10.8%
13 | COC(=O)c1ccc(COC(=O)C(CCSC)NC(=O)COc2ccccc2)cc1 (centres unmarked) | -9.2%
14 | O=C1CSC(=S)N1c1cccnc1 | -7.65%
15 | COc1ccccc1C(=O)C1CCCN(C(=O)c2ccccc2Cl)C1 (centres unmarked) | 10.4%
16 | Cc1ccc(NC(=O)/C(=C\c2cccs2)NC(=O)c2ccccc2)cc1 | -3.84%
17 | C=CCn1nc2ccccc2c1OC | 3.76%
18 | CN1CCN(CC#CCOc2ccc(Cl)cc2)CC1.O=C(O)C(=O)O | -0.0359%
19 | O=C(c1cc(COc2cccc(C(F)(F)F)c2)on1)N1CCSCC1 | -17%
20 | Cc1c(C(=O)N2CCN(c3ccc(F)cc3)CC2)sc2nc(-c3ccccc3)cn12 | -13.4%
21 | Cc1cc(C(C)(C)C)cc(C)c1Cn1c2[n+](c3ccc(C(F)(F)F)cc31)CCCCC2.[Cl-] | -55.4%
22 | CCOc1ccccc1CNC(=O)Cn1ccc2cc(S(=O)(=O)N3CCCCCC3)ccc21 | 10.4%
23 | COc1ccccc1-n1cnc2cc(NS(=O)(=O)c3ccccc3)ccc21 | -57.5%
24 | COC(=O)c1ccc(C2/C(=C(\O)c3ccc4c(c3)OCCO4)C(=O)C(=O)N2CCCN(C)C)cc1 (centres unmarked) | -55.9%
25 | CCc1ccc(C(=O)NNc2ccc(S(N)(=O)=O)cc2)cc1 | 9.05%
26 | CCOc1ccc(NC(=O)C2CCCN(c3nc(C)cc(C)n3)C2)cc1 (centres unmarked) | 12.4%
27 | Cc1ccc(N2CCN(C(=O)c3cccc([N+](=O)[O-])c3)CC2)cc1Cl | -19.1%
28 | O=C(CCCC(=O)N(CC(=O)NC1CCCCC1)Cc1ccc2c(c1)OCO2)Nc1ccccn1 | -54.3%
29 | COc1ccc(-c2nn(CCC#N)cc2C(=O)NCc2ccccc2)cc1[N+](=O)[O-] | -59.7%
